# Bioassay records deposited in PubChem BioAssay by National Center for Advancing Translational Sciences (NCATS).
# Gal4-VP16 FLuc: counter-screen for ROR gamma inhibitors: Gal4-VP16 reporter. Drosophila S2 Gal4-VP16 UAS-luciferase, luminescence, 20 h. Potency, µM (titrated, usually from 53.6 µM), for inactives: at the highest dose activity, negative = inhibition, actives largely listed as inhibitors. 310,000 tested, 3.5% active;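 note: Gal4-VP16 expression switched on by copper sulfate through the metallothionein promoter; nearly all actives have a fitted effect of over 50% in size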
# PLK1 PBD block: inhibitors of human PLK1 polo-box domain binding; P53350; Plk1 PBD binding of FITC phosphopeptide, fluorescence polarization; Potency, µM, inactives show max response, negative = inhibition, most hits filed as inhibitors; 360,000 tested, 2.8% active; AID 720504; note: series mostly up to about 57 µM; nearly all actives have a fitted effect of over 65% in size
# Target sequence (P53350 whole entry, looked up, the tested form may be a part): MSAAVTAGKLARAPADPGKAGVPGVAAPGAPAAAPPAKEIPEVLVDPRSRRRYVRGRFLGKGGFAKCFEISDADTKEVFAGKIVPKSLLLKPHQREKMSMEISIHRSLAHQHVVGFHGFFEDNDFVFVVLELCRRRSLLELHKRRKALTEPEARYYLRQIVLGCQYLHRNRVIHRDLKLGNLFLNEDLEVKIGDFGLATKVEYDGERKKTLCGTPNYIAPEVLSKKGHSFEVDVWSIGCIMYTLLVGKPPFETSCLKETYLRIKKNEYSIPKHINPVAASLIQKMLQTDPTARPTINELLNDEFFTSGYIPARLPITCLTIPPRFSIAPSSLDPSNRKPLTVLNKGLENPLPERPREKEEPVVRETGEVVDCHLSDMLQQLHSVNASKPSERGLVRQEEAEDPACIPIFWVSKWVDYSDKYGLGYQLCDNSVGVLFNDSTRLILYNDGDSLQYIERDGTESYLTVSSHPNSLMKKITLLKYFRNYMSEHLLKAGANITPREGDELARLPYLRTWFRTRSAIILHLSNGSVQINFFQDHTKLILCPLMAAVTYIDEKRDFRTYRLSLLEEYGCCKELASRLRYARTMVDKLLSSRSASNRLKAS
# Sfp inh: Sfp phosphopantetheinyl transferase inhibition. Potency, µM, for inactives: largest response in the series, negative = inhibition, most hits filed as inhibitors. Q9F4F7. Biochemical Sfp PPTase activity, qHTS. 310,000 tested, 3.5% active;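 note: the enzyme is Sfp with the accession as filed and its product quenches rhodamine fluorescence; 0% = enzyme reaction without inhibitor and -100% = no enzyme wells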
#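 Buffer: 50 mM Hepes-Na pH 7.6, 10 mM MgCl2, 0.01% Nonidet P-40, 0.01% BSA. Enzyme 15 nM, pre-exposed to compound 15 min; substrates then added and fluorescence change tracked over 30 min.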
# ALDH1A1 inh: ALDH1A1 (human) enzyme inhibition | P00352 | Purified ALDH1A1, NADH fluorescence, propionaldehyde substrate | Potency, µM (top dose mostly 75.3 µM), without a hit: at the top dose activity, negative = inhibition, actives largely listed as inhibitors | 220,000 tested, 7.3% active; active = well fitted inhibition curve with a large enough effect, not every such curve was filed as active; inconclusive = small, poorly fitted or top-dose-only effect, or another doubt; inactive = no such curve, though single readings can be large or run the other way;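 note: plate controls were no enzyme wells and a reference inhibitor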
# RORgamma inh: inhibitors of mouse ROR gamma transcriptional activity | 310,000 tested, 5.4% active | Potency, µM (titrated, usually from 53.6 µM), for inactives: top-dose activity change, negative = inhibition, most hits filed as inhibitors | Drosophila S2 Gal4-RORgamma UAS-luciferase reporter, 20 h | P51450; note: nearly all actives have a fitted effect of over 60% in size
#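 A Gal4/UAS one-hybrid system in insect cells: metallothionein-promoter Gal4–ROR gamma fusion plus Photinus luciferase reporter. Copper sulfate 700 uM final, 20 hr ambient incubation, luminescent detection after 10 min with reagent.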
# An asterisk follows results filed as active; u = inconclusive; x = no result given; [ ] = dose if it differs, or a comment. The list is not random: actives were taken first. Their share in the collection is about 12%. Unless noted, calls come from the whole dose curve; as a rule, active = well fitted curve in the direction sought with a large enough effect; inconclusive = small, poorly fitted or top-dose-only effect, or another doubt; inactive = no such curve, though single readings can be large; an effect the other way counts as inactive or inconclusive. Unless noted, % is set by controls: 0 for no effect and ±100 for the full control effect; potency is the fitted concentration of half-maximal effect.
SMILES,Gal4-VP16 FLuc,PLK1 PBD block,Sfp inh,ALDH1A1 inh,RORgamma inh
CCn1c(-c2ccccc2)c(C(=O)CCl)c2ccccc21,u,u,-2%,6.3µM*,11µM*
CC(C)(O)C#Cc1ccc(N2C(c3ccsc3)=Cc3ccc(F)cc3C2c2c[nH]c3ccccc23)cc1 (stereo not drawn),x,2%,x,x,x
CN(Cc1ccco1)c1cc(-c2ccoc2)ncn1,6%,x,32µM*,25µM*,-5%
O=C(O)c1ccc(N/N=C/C2=C(N3CCOCC3)C(=C\c3ccccc3)/CC2)cc1,-8%,u,50µM*,x,-1%
O=C(COC(=O)c1ccc(F)cc1Cl)NC1CC1,x,-6%,x,x,x
CCC/C=N/Nc1nc2ccccc2s1,u,-5%,-5%,-3%,11µM*
Oc1ccccc1N1CCN(C(=S)NCCc2ccccc2)CC1,21%,-14%,45µM*,-10%,u
CCC(C)c1ccc(O)c(NC(=S)NC(=O)c2cccnc2)c1 (stereo not drawn),1.3µM*,-9%,1%,32µM*,0.56µM*
C/C(=N/NC(=O)Cc1cccn1C)c1ccccc1,1%,-4%,7%,18µM*,19%
CC(CC(=O)O)(CC(=O)O)c1ccccc1,x,x,x,0%[13.5 µM],x
Oc1c(N=NC(=S)Nc2ccccc2F)c2ccccc2n1Cc1cccc(Cl)c1,3.5µM*,-2%,11%,0.4µM*,u
COc1cc(/C=N/N=C2/SCC(=O)N2c2ccc(O)cc2)ccc1O,-13%,3µM*,7%,-6%,6%
CCOC(=O)C[C@@H]1OC[C@H](Cc2ccccc2)N1S(=O)(=O)c1ccc(C)cc1,x,-5%,x,x,x
O=C(Nc1nnc(C2=COCCO2)o1)c1ccc(Cc2ccccc2)cc1,3.2µM*,-4%,1%,-14%,0.63µM*
COC(=O)Oc1ccc(/C=N/NC(=O)CN(c2ccccc2Cl)S(C)(=O)=O)cc1OC,0%,-7%,4%,2%,0.0089µM*
COc1ccc(-c2nn[nH]n2)cc1OC,0%,-14%,12%,16%,-9%
Cc1ccc(C)c(C(O)c2ncc(-c3ccc(Cl)cc3)[nH]2)c1 (stereo not drawn),x,-2%,x,x,x
CC(Oc1cccc(Cl)c1)C(=O)Nc1cc(Cl)ccc1N1CCOCC1 (stereo not drawn),x,-11%,x,x,x
Cc1ccc(C2(C)NC(=O)N(CC(=O)Nc3cccnc3Cl)C2=O)cc1 (stereo not drawn),6%,-20%,12%,3.2µM*,19%
COC(=O)c1ccc(/C=C2\SC(=S)N(CCCC(=O)N3CCOCC3)C2=O)cc1,x,3%,x,x,x
O=C(NNc1nc2c(F)cc(F)cc2s1)C1COc2ccccc2O1 (stereo not drawn),-25%,-4%,12%,7%,13µM*
O=Cc1cn(-c2ccc(F)cc2)c2ccccc12,2%,3%,-1%,2µM*,-18%
O=S(=O)(c1ccc(F)cc1)N1CCN(Cc2cc3c(cc2Br)OCCO3)CC1,x,4%,x,x,x
CCOc1ccc(C(=O)c2cnc3ccccc3c2N2CCN(CC)CC2)cc1,6%,-5%,16%,8.9µM*,22%
COc1ccc(C(=O)NNC(=O)C(C)NC(=O)c2ccccc2NC(=O)c2ccco2)cc1 (stereo not drawn),6%,-19%,-13%,2%,-16%
SMILES,Gal4-VP16 FLuc,PLK1 PBD block,Sfp inh,ALDH1A1 inh,RORgamma inh
COc1ccc(C(=O)N/N=C/c2c(CO)cnc(C)c2O)cc1,8%,-13%,14%,u,u
O=CC(=Cc1ccccc1)c1ccccc1,x,5%,x,x,x
CC1CN(C(=S)Nc2ccccc2)N(c2ccccc2)C1 (stereo not drawn),-12%,-10%,6%,u,11µM*
CCOc1ccc(C(=O)c2ccc(O)c(O)c2O)cc1,-6%,x,50µM*,9.5µM*,-23%
Cc1cc(Br)c(OCC(=O)NN)c2c1CCC2,-8%,-3%,-2%,2µM*,-8%
O=C(Cc1ccc(Br)cc1)N1CCN(C(=O)c2ccco2)CC1,-12%,-9%,2%,x,13%
COc1cc(CNCc2ccccn2)ccc1OCc1cccc(Cl)c1,u,3%,79µM*,-3%,4µM*
Cc1ccc(S(=O)(=O)N2CCN(C(=O)c3cc(S(=O)(=O)N(C)C)ccc3N3CCCC3)CC2)c(C)c1,x,-1%,x,x,x
